# Measurements published in ChEMBL document CHEMBL4513216, “Probing the Open Global Health Chemical Diversity Library for Multistage-Active Starting Points for Next-Generation Antimalarials” (ACS Infect Dis, 2020).
# Out of some 68,000 compounds screened, about 2,700 (4%) showed an effect of 50% or more. Shown is part of a subset that was picked to be rich in strong results.
# System: Plasmodium berghei
# Assay: Screen against P. berghei liver stage (PbLuc), transformed with Luciferase, at 2uM
# Format: functional, HepG2
# Settings: tested at 2 uM
row,SMILES,INHIBITION
1,COCCN1CCCC(O)(CN2CCN(c3cc(C)ccn3)CC2)C1=O (configuration not stated),17.6%
2,CN1CCCC[C@@H]2[C@H]1[C@@H](c1ccccc1)CCN2C(=O)c1ccccc1,-60.34%
3,Cc1cc(N(C)C)nc(N2CC(n3cccn3)C2)n1,35.46%
4,COc1c(C2CCCN2Cc2nccn2C)c(C)nn1C (configuration not stated),56.47%
5,CC(C)c1nc(CN2CCN(C(C)c3nc(C4CC4)no3)CC2)no1 (configuration not stated),-42.32%
6,Cc1ccc2c(c1)c(Sc1ccccc1)c(CC(=O)O)n2C,-36.84%
7,Cc1cccc(-n2ncc3c2CCCC3NCC(C)(C)CO)c1C (configuration not stated),45.82%
8,COC1[C@@H]2CC[C@H]1CN(c1nc(C)nc3sccc13)C2 (some centres not stated),32.26%
9,CCN1C(=O)CCCC12CCCN(C(=O)c1cc(C)oc1C)C2 (configuration not stated),19.09%
10,O=C1CC(c2ccncc2)C2(CCN(Cc3cccnc3)CC2)N1 (configuration not stated),-4.26%
11,O=C(O)c1ccccc1-c1ccc(CNC(=O)C2CCOCC2)cc1,22.95%
12,CCO[C@H]1CO[C@@]2(CCCN(S(=O)(=O)c3cccnc3)C2)C1,50.35%
13,CC(C)c1nccn1CCC(=O)N1CCCC1c1cccn1C (configuration not stated),22%
14,Cc1cc(C)c2nc(CN3CCCC(c4cc[nH]n4)C3)cc(O)c2c1 (configuration not stated),-45.64%
15,COc1ncc(NCc2ccc(C#N)cc2)cc1C(N)=O,63.31%
16,O=C(NC1CCC1)[C@H]1C[C@H]2CN(S(=O)(=O)c3ccccc3)C[C@@H]1O2,24.34%
17,OCCOCCNCC1(c2ccc(F)cc2)CCOC1 (configuration not stated),-18.52%
18,COc1cccc(C2CCN(c3ccc4cc[nH]c4n3)C2)c1OC (configuration not stated),87.17%
19,CCc1cnc(N2CCc3ncnc(N4CCN(C)CC4)c3CC2)nc1,-64.85%
20,CNc1cc(C2CN(Cc3scnc3C)CCO2)nc(C)n1 (configuration not stated),-1.07%
21,Cc1cccc(CNC2CCCc3c2cnn3C)c1 (configuration not stated),51.21%

row,SMILES,INHIBITION
1,Cc1ccc2oc([C@H]3CCN(Cc4ccccc4)C3)nc2c1,45.22%
2,CCc1cc(NCC(N)=O)nc(N2CCCCC2)n1,55.18%
3,CCOCC1CN(c2ncc(F)cn2)Cc2cn(CC)nc21 (configuration not stated),-10.78%
4,N#Cc1ccccc1N1CCCN(C(=O)CCc2cccs2)CC1,16.08%
5,CN(Cc1cc(Br)cn1C)C(=O)c1cscn1,30.06%
6,CC(C)C1CN(Cc2c[nH]cn2)CCCN1CC1CC1 (configuration not stated),-28.5%
7,COc1ccc2c(c1)CC(C1CCOCC1)N(C(=O)c1ccn(C)n1)C2 (configuration not stated),15.61%
8,COCCN(Cc1ccoc1)C(=O)CSc1ccc(F)cc1,12.7%
9,OC1(c2ccccc2F)CCN(Cc2ccccc2N2CCCC2)CC1,14.73%
10,CC[C@@H]1N(Cc2ccc(C)o2)CCC[C@]12CCC(=O)N2CCOC,33.74%
11,CCc1ncc2c(n1)CN(Cc1nnc(Cc3ccccc3)o1)CC2,-11.33%
12,CCn1ccnc1CN1CCCN(C(=O)c2cc[nH]n2)CC1,0.74%
13,O=C(c1ccccc1)N1CCN(CC2CCOc3ccccc3C2)CC1 (configuration not stated),1.88%
14,CN(C)C(=O)N1CCc2onc(C(=O)Nc3cccnc3)c2C1,67.19%
15,Cc1cccc(C2CC(=O)Nc3c2c(=O)[nH]n3C(C)C)c1 (configuration not stated),-36.73%
16,O=C(NC1CCCC1)c1ccc(C2CCCNC2)nc1 (configuration not stated),12%
17,OC(CN1CCN(CC2CCCCC2)CC1)c1ccccc1 (configuration not stated),12.55%
18,O=c1c(NCc2ccncc2)c(NCC(O)CN2CCOCC2)c1=O (configuration not stated),1.08%
19,CNS(=O)(=O)c1cc(C(=O)N(C)Cc2sccc2C)c(C)o1,10.48%
20,O=C(NCc1nnc2n1CCCCC2)N1CCc2ccccc2C1,25.61%
21,COCCN1CCC(c2nc3cc(C)ccc3[nH]2)CC1,8.33%

row,SMILES,INHIBITION
1,CN1CC2(CCN(C(=O)c3ccc4nonc4c3)CC2)CC1=O,10.02%
2,Cc1nn(C)c(N2CCOCC2)c1CNC(C)c1ccco1 (configuration not stated),-39.37%
3,c1cnnc(N2CCCC2CNCc2cccs2)c1 (configuration not stated),23.86%
4,CCC(=O)N1CCCC1C(=O)N1CCC(Cc2ccc(F)cc2)CC1 (configuration not stated),69.52%
5,CC(C)NS(=O)(=O)c1cc(C(=O)O)cc(-c2ccccc2CO)c1,76.6%
6,CC(C)NC(=O)N1CCOC2(CCCN(c3cccc(C#N)c3)C2)C1 (configuration not stated),24.82%
7,O=C(NC1CCCC1)N1CC[C@H]2[C@H]1CCN2c1nncs1,49.25%
8,COc1ccc(CN(C)C(=O)NC(C)c2nncn2C)cc1F (configuration not stated),-6.61%
9,Cn1nc(C2CCCC2)c(-c2ccc3c(c2)OCO3)c1N,53.33%
10,CCCS(=O)(=O)N1CCC2(CC1)CCn1c(-c3cnn(C)c3)cnc12,18.05%
11,CCN(C)C[C@@H]1CN(Cc2cccc(Cl)c2)C[C@@H]1CO,38.97%
12,O=C(COc1ccc2cccnc2c1)N1CCN[C@H]2CS(=O)(=O)C[C@H]21,-7.4%
13,CC(C)=CCN1C(=O)[C@@H]2CC[C@H]1CN(Cc1cccnc1N)C2,16.01%
14,Cc1ncc(CN2CCOC(c3ccc(-c4ccccc4F)cn3)C2)s1 (configuration not stated),48.08%
15,Cc1ccc(CN2CCN(C(=O)c3ccc(Br)o3)CC2)cc1,45.77%
16,CCc1cnc(CNC(=O)NC2CC(C)(C)OC2(C)C)s1 (configuration not stated),-1.45%
17,CC(C(=O)Nc1cccc(F)c1)N(C)CCN1CCOCC1 (configuration not stated),57.23%
18,CN(C)C(=O)CN1C[C@H]2CC[C@@H](C1)N(Cc1ccccc1OCCO)C2,5.28%
19,CCc1n[nH]c(C2CN(C(=O)c3ccc(Cl)cn3)CCO2)n1 (configuration not stated),22.69%
20,Cc1c(Cl)cccc1S(=O)(=O)N1CCC2(CC1)OCCS2,-21.09%
